From PubChem BioAssay AID1159580 (chemical genetic matrix, 2015)
“And” between values parts separate entries of the source, which are not always exact repeats. Identical values can stand only once. In all, about 5,500 compounds went through this assay and about 2,000 (36%) were called active. Another 18% or so got no clear call; they are omitted. No stated cut-off is given here; in the data, active means normalized growth mostly below about 0.91 (no sharp cut-off); inconclusive means no clear call, values can overlap the other calls; inactive means mostly above about 0.92. The list shows a part of the results.

Assay: chemical genetic growth profiling, strain panel (AID 1159580);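 further: tested at 20 µM; growth read once vehicle control cultures reached saturation at 30 °C; 1 = growth at the plate median or of vehicle wells; lower values mean less growth of the strain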
Details: S. cerevisiae deletion strains, growth OD

Measured: normalized growth

Nc1ncn([C@@H]2O[C@H](CO)[C@@H](O)[C@H]2O)c(=O)n1
inactive: locus YAL021C, strain ccr4, hits give low values 1.01 | locus YAL026C, strain drs2, hits give low values 0.998 | locus YAL030W, strain snc1, hits give low values 0.996 | locus YBL061C, strain skt5, hits give low values 0.987 | locus YBR009C, strain hhf1, hits give low values 0.992 | locus YBR021W, strain FUR4, hits give low values 0.999 | locus YBR023C, strain chs3, hits give low values 1 | locus YBR171W, strain sec66, hits give low values 0.962 | locus YBR229C, strain ROT2, hits give low values 1.01 | locus YBR231C, strain swc5, hits give low values 0.973 | locus YBR279W, strain paf1, hits give low values 0.995 | locus YCL011C, strain gbp2, hits give low values 1.01 | locus YCL016C, strain dcc1, hits give low values 0.987 | locus YCL029C, strain bik1, hits give low values 1 | locus YCL061C, strain MRC1, hits give low values 0.989 | locus YCL069W, strain vba3, hits give low values 0.979 | locus YCR088W, strain abp1, hits give low values 0.996 | locus YDL005C, strain med2, hits give low values 0.972 | locus YDL035C, strain GPR1, hits give low values 1.02 | locus YDL040C, strain nat1, hits give low values 0.981 | locus YDL074C, strain BRE1, hits give low values 1.03 | locus YDL101C, strain DUN1, hits give low values 1.01 | locus YDL134C, strain PPH21, hits give low values 1.01 | locus YDL185W, strain tfp1, hits give low values 0.99 | locus YDL192W, strain arf1, hits give low values 0.994 | locus YDR001C, strain nth1, hits give low values 0.984 | locus YDR069C, strain doa4, hits give low values 0.976 | locus YDR101C, strain arx1, hits give low values 0.996 | locus YDR137W, strain rgp1, hits give low values 1 | locus YDR159W, strain sac3, hits give low values 1 | locus YDR162C, strain NBP2, hits give low values 1.01 | locus YDR195W, strain ref2 0.91 | locus YDR297W, strain sur2, hits give low values 0.993 | locus YDR318W, strain mcm21, hits give low values 0.999 | locus YDR334W, strain swr1, hits give low values 0.989 | locus YDR335W, strain msn5, hits give low values 0.98 | locus YDR388W, hits give low values 0.997 | locus YDR392W, strain spt3, hits give low values 1.02 | locus YDR502C, strain sam2, hits give low values 1.01 | locus YEL003W, strain gim4, hits give low values 0.982 | locus YEL037C, strain rad23, hits give low values 0.992 | locus YEL061C, strain CIN8 (second series), hits give low values 0.986 | locus YEL061C, strain CIN8, hits give low values 1.01 | locus YER015W, strain faa2, hits give low values 0.99 | locus YER016W, strain bim1, hits give low values 1.01 | locus YER110C, hits give low values 1.01 | locus YER111C, strain swi4, hits give low values 0.959 | locus YER155C, strain BEM2 (second series), hits give low values 0.978 | locus YER155C, strain BEM2, hits give low values 1.01 | locus YER167W, strain BCK2, hits give low values 0.996 | locus YFR010W, strain ubp6, hits give low values 0.983 | locus YGL078C, strain dbp3, hits give low values 0.992 | locus YGL086W, strain mad1, hits give low values 1 | locus YGL167C, strain pmr1, hits give low values 0.987 | locus YGL173C, strain kem1, hits give low values 0.971 | locus YGL227W, strain vid30, hits give low values 0.983 | locus YGL240W, strain doc1, hits give low values 0.951 | locus YGL248W, strain PDE1, hits give low values 1.02 | locus YGL253W, strain hxk2, hits give low values 0.989 | locus YGR078C, strain PAC10, hits give low values 1.03 | locus YGR135W, strain pre9, hits give low values 0.99 | locus YGR229C, strain SMI1, hits give low values 1.02 | locus YGR252W, strain gcn5, hits give low values 0.962 | locus YHR013C, strain ard1, hits give low values 0.979 | locus YHR027C, strain rpn1, hits give low values 0.994 | locus YHR030C, strain SLT2, hits give low values 1.01 and 0.98 | locus YHR079C, strain IRE1 (second series), hits give low values 0.989 | locus YHR079C, strain IRE1, hits give low values 0.997 | locus YHR094C, strain hxt1, hits give low values 0.987 | locus YHR129C, strain ARP1, hits give low values 1.01 | locus YHR142W, strain chs7, hits give low values 0.974 | locus YHR200W, strain rpn10, hits give low values 0.993 | locus YIL066C, strain RNR3, hits give low values 1.02 | locus YIL073C, strain SPO22, hits give low values 0.973 | locus YIL125W, strain kgd1, hits give low values 0.997 | locus YIR030C, strain dcg1, hits give low values 1 | locus YJL092W, strain hpr5, hits give low values 0.984 | locus YJL095W, strain BCK1 (second series), hits give low values 0.972 | locus YJL095W, strain BCK1, hits give low values 1.03 and 0.98 | locus YJL115W, strain asf1, hits give low values 0.97 | locus YJL129C, strain trk1, hits give low values 0.966 | locus YJL134W, strain LCB3, hits give low values 1 | locus YJL154C, strain vps35, hits give low values 0.981 | locus YJL164C, strain tpk1, hits give low values 0.996 | locus YJL166W, strain qcr8, hits give low values 0.973 | locus YJL168C, strain set2, hits give low values 0.995 | locus YJL187C, strain SWE1 (second series), hits give low values 1.03 | locus YJL187C, strain SWE1, hits give low values 0.983 | locus YJR043C, strain POL32, hits give low values 1.01
